Assay results taken from PubChem BioAssay (NCI).
This is part of a sample that, as a whole, favours compounds with a hit. Of some 83,000 tested, about 20% had one in any assay.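 The endpoint reported here, percent growth, reads 100 for growth as untreated, 0 for no net growth and -100 for all cells dead.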 Unmarked numbers belong to inactive results. Active and inactive are the calls of the source. How the source made its calls: active means growth percent below 10; inactive means the rest.

Legend:
Experiment in all cases: NCI-60 one-dose screen, 48 h (100 = growth as untreated, 0 = no growth, -100 = all killed)
Details in all cases: 10 µM unless noted
[1] = test system: SK-MEL-2 melanoma
[2] = test system: EKVX NSCLC
[3] = test system: SN12C renal
[4] = test system: UO-31 renal
[5] = test system: TK-10 renal
[6] = test system: ACHN renal
[7] = test system: CAKI-1 renal
[8] = test system: A498 renal
[9] = test system: MOLT-4 leukemia
[10] = test system: CCRF-CEM leukemia

Compound | growth [1] | growth [2] | growth [3] | growth [4] | growth [5] | growth [6] | growth [7] | growth [8] | growth [9] | growth [10]
Nc1nc2c(c3ncccc13)C(c1cccc(Cl)c1)Cc1ncccc1-2 (configuration not stated) | 25.3% | 39.8% | 36.7% | 38% | 55.8% | 45.5% | 30.2% | -7.23% (active) | 14.5% | 
C=CCC(CCCC)(C(=O)OCC)C(=O)OCC | 100% | 114% | 110% | 85.3% | 104% | 102% | 96.7% | 111% | 108% | 
C=C(CNCCO)[C@@H]1CC[C@]2(CO)CC[C@]3(C)[C@H](CC[C@@H]4[C@@]5(C)CCC(N)C(C)(C)[C@@H]5CC[C@]43C)[C@@H]12 (some centres not stated) | -29.2% (active) | 72% | 71.7% | 81.7% | 68.9% | 97.5% | 54.1% | 81.7% | 8.81% (active) | 
CCN(CC)CCN1C(=O)c2cccc3c(/C=C/CN4C(=O)c5cccc6cccc(c56)C4=O)ccc(c23)C1=O | 108% | 106% | 96.1% | 82% | 129% | 96.8% | 89% | 77.7% | 62.8% | 
CN1CCN(Cc2ccc(NC(=O)c3cncc(C#Cc4cnc(N)c5ncccc45)c3)cc2C(F)(F)F)CC1 | -77.3% (active) | 33.3% | -33.2% (active) | -92.3% (active) | -63.8% (active) | -75.6% (active) | -23.9% (active) | -27% (active) | 14.5% | 19.3%
COc1cc2nc3sc(C(=O)Nc4ccc(C(=O)OC(C)C)cc4)c(C(=O)Nc4ccc(Cl)cc4C)n3c(=O)c2cc1OC | 110% | 77.2% | 102% | -5.58% (active) | 6.58% (active) | 97% | 42.7% | 56.7% | 52.8% | 
COc1ccc(/C=C2\CN(C(=O)C(Cl)Cl)C/C(=C\c3ccc(OC)cc3)C2=O)cc1 | 68.6% | 14.5% | -38.9% (active) | -97.8% (active) | 20.4% | -58.3% (active) | -18.9% (active) | -73.1% (active) | 5.42% (active) | 9.77% (active)
CN1CCN(Cc2ccc(NC(=O)c3cncc(C#Cc4cnc(N)c5ccc(F)cc45)c3)cc2C(F)(F)F)CC1 | -55.1% (active) | 42% | 13.2% | -3.87% (active) | 24.1% | 6.63% (active) | 19.7% | 25% | 13.1% | 
O=C(Cc1ccc(/C=C/C(=O)c2ncc[nH]2)cc1)Nc1cc(C(F)(F)F)cc(C(F)(F)F)c1 | 110% | 108% | 94.9% | 62.9% | 115% | 105% | 78.5% | 94.3% | 67.7% | 92.9%
COc1ccccc1C(=O)Nc1cccc(NC(=O)c2ccoc2C)c1 | 10.3% | 71% | 43.3% | 49.6% | 44.7% | 52.1% | 40.6% | 47.1% | 25% | 10.9%
NC1(CO)COC(c2ccccc2)OC1 (configuration not stated) | 102% | 118% | 104% | 87.6% | 96.5% | 96.3% | 103% | 107% | 89% | 
CN1CCN(c2ccc3nc4c(nc3c2C(F)(F)F)C(=O)c2ncccc2C4=O)CC1 | -34.5% (active) | 5.13% (active) | -95.4% (active) | -19.1% (active) | 80.3% | -44.2% (active) | 33.1% | -21.1% (active) | -36.4% (active) | 5.71% (active)
O=S(=O)(Oc1ccc(Br)cc1)c1ccc(Cl)cc1 | 116% | 95.7% | 105% | 82.3% | 84.1% | 117% | 105% | 86.6% | 85.1% | 
